This is an account of results in PubChem BioAssay (Tox21).

“And” between values parts separate entries of the source, which are not always exact repeats. Identical values can stand only once. Inconclusive results are not listed. The source made the active and inactive calls. Unless noted, calls follow the shape of the full dose curve.

The nature of experiment [1]: Nuclear factor erythroid 2-related factor 2/antioxidant responsive element (Nrf2/ARE) small molecule agonists: qHTS cell viability counter screen in human keratinocytes (AID 1919968; active = well fitted curve in the direction sought with a large enough effect in the repeat runs; an effect the other way counts as inactive or inconclusive; also: nearly all actives have a fitted effect of over 55% in size). Summed up: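 Measured as CellTiter-Fluor fluorescence, this readout tracks cytotoxicity in the same wells as the ARE-luciferase screen. HaCaT reporter cells (1,500/well) received compounds after a 5 h pre-incubation and were exposed for 23 h.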
(In qHTS, concentration-response curves come from the screen itself.)

Experiment [2] in a line: Nuclear factor erythroid 2-related factor 2/antioxidant responsive element (Nrf2/ARE) small molecule agonists: luciferase reporter gene qHTS assay in human keratinocytes (AID 1919969; also: nearly all actives have a fitted effect of over 35% in size; also: potency is read from the fitted curve at half-maximal effect). (In general: Reporter assays use an easily measured gene product as a stand-in for the process of interest.)
The target of experiment [3] is Gonadotropin-releasing hormone receptor (Homo sapiens) (UniProt P30968). The experiment in a line: Human gonadotropin-releasing hormone receptor (GnRHR) small molecule agonists, calcium flux assay in GnRHR-HEK293 cells (AID 1920063). Also: nearly all actives have a fitted effect of over 35% in size. An outline of the steps:
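Fluorescence kinetics (480 nm excitation, 540 nm emission; 3 min, 1 s steps) report calcium mobilisation in human GnRHR-HEK293 cells in agonist mode. Dye incubation: 1 h, 37 C.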
(In general: Calcium flux is commonly read through the fluorescence of an indicator in the cells.)

Experiment [4] has as its target KiSS-1 receptor (Homo sapiens) (UniProt Q969F8). In words: Human kisspeptin (KISS1R) small molecule agonists, calcium flux assay in KISS1R-HEK293 cells (AID 1920064; active = well fitted curve in the direction sought with a large enough effect in the repeat runs; an effect the other way counts as inactive or inconclusive). An outline of the steps: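 Measures KISS1R agonism through calcium-sensitive dye fluorescence in stably transfected HEK293 cells, read for 3 min after pin-tool compound delivery; 15-point titrations in triplicate.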

A short description of experiment [5]: G protein-coupled receptor (GPCR) small molecule agonists, calcium flux assay: HEK293 wild type cell line counter screen (AID 1920065). An outline of the steps: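 Readout: fluorescence at 480 nm excitation/540 nm emission, sampled at 1 s intervals for 3 min. Cells had been cultured 18 h, then dye-loaded 1 h at 37 C before compound or ATP addition.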
Experiment [6] can be described thus: p53 small molecule agonists, cell-based qHTS assay with human liver microsomes (AID 1963577).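 Also: p53 response element beta-lactamase reporter cells with liver microsomes plus NADPH.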 Summed up: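 With metabolic activation: human liver microsomes (0.5 mg/mL final) plus NADPH (0.5 mg/mL final) added alongside compounds to p53RE-bla cells; 16 h 37 C exposure; beta-lactamase read by LiveBLAzer fluorescence.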
Experiment [7] in a line: p53 small molecule agonists, cell-based qHTS assay with rat liver microsomes (AID 1963578). An outline of the steps: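 Metabolic activation by rat liver microsomes and NADPH, each 0.5 mg/mL final, added right after compounds to p53RE-bla reporter cells (4,000/well, plated 5 h earlier). 16 h at 37 C, then LiveBLAzer substrate for 2 h at room temperature in the dark; fluorescence read-out.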

Experiment [8] is described as follows: p53 small molecule agonists, cell-based qHTS assay with human liver microsomes: qHTS cell viability counter screen (AID 1963579). Also: nearly all actives have a fitted effect of over 45% in size. An outline of the steps:
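Metabolic activation used human liver microsomes and NADPH, both 0.5 mg/mL final, over 16 hours at 37 C on p53RE-bla cells (4,000/well). Cytotoxicity measured by CellTiter-Glo luminescence, 30 min at room temperature.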

Experiment [9] is described as follows: p53 small molecule agonists, cell-based qHTS assay with rat liver microsomes: qHTS cell viability counter screen (AID 1963580). Also: nearly all actives have a fitted effect of over 45% in size. Summed up:
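p53RE-bla HCT-116 cells were exposed 16 h at 37 C to compounds with rat liver microsomes (0.5 mg/mL) and NADPH (0.5 mg/mL). Viability was measured in the same wells as ATP content by CellTiter-Glo luminescence.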

A short description of experiment [10]: p53 small molecule agonists, cell-based qHTS assay: qHTS cell viability counter screen (AID 1963581). Also: nearly all actives have a fitted effect of over 45% in size. Summed up: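 In the same plates used for the p53 bla reporter, HCT-116 cells given compounds for 16 h at 37 C received CellTiter-Glo; luminescence was recorded 30 min later at room temperature.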
Experiment [11] can be described thus: p53 small molecule agonists, cell-based qHTS assay (AID 1963582; active = well fitted activation curve with a large enough effect in the signal ratio in the repeat runs, not every such curve was filed as active; the % refers to the signal ratio). Summed up:
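Compounds are pin-transferred in DMSO onto p53RE-bla cells and incubated 16 h at 37 C. The B/G FRET beta-lactamase substrate is then applied for 2 h at RT and fluorescence recorded.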

The target of experiment [12] is 5-hydroxytryptamine receptor 2A (Homo sapiens) (UniProt P28223). The experiment in a line: 5-hydroxytryptamine receptor 2A (HTR2A) small molecule antagonists, cell-based qHTS assay (AID 1963586). Also: nearly all actives have a fitted effect of over 45% in size. An outline of the steps: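 Antagonist-mode intracellular calcium assay: DOI (4 nM) added after 5 min compound pre-incubation at room temperature to dye-loaded HTR2A-CHO cells. Fluorescence followed for 3 min, sampled every second.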
Sequence of 5-hydroxytryptamine receptor 2A (Homo sapiens) (P28223 whole entry, looked up): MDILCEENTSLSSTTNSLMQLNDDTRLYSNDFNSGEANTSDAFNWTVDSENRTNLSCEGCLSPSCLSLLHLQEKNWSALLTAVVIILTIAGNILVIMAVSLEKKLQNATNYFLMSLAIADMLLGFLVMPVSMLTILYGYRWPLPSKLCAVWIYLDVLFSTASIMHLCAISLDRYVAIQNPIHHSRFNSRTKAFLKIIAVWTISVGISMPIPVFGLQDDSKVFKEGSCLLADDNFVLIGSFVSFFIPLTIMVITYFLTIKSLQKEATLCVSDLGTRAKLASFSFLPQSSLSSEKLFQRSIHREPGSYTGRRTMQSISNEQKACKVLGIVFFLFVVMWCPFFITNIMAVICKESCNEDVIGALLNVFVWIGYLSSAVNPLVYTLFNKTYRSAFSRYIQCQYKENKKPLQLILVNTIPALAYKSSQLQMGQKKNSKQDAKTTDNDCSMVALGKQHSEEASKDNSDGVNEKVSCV

For experiment [13] the target is unchanged. In words: 5-hydroxytryptamine receptor 2A (HTR2A) small molecule agonists, cell-based qHTS assay (AID 1963587). Also: nearly all actives have a fitted effect of over 30% in size. An outline of the steps: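 CHO cells stably expressing human HTR2A, plated 18 h, loaded with calcium dye 1 h at 37 C. Agonist mode: compounds added and intracellular calcium fluorescence recorded kinetically for 2 min at 1 sec intervals.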
Experiment [14] has as its target Muscarinic acetylcholine receptor M1 (Homo sapiens) (UniProt P11229). In words: Cholinergic receptor muscarinic 1 (CHRM1) small molecule antagonists, cell-based qHTS assay (AID 1963588). Also: nearly all actives have a fitted effect of over 40% in size. An outline of the steps:
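CHRM1-CHO calcium-flux assay, antagonist mode. Cells were seeded 18 h, dye-loaded 1 h at 37 C and given compound for 5 min at RT, then acetylcholine was added at 50nM. FDSS fluorescence was read 3 min; 15 concentrations, three runs.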

For experiment [15] the target is unchanged. The experiment in a line: Cholinergic receptor muscarinic 1 (CHRM1) small molecule agonists, cell-based qHTS assay (AID 1963589). Also: nearly all actives have a fitted effect of over 35% in size. Summed up:
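Each compound was tested at 15 concentrations across three independent runs on dye-loaded CHO cells stably expressing human CHRM1, reading intracellular calcium fluorescence kinetically at 1 sec intervals.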

Experiment [16] in a line: cAMP Responsive Elements (CRE) small molecule agonists, cell-based qHTS assay (AID 1963590). An outline of the steps: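 Cell line: CRE-bla HEK 293T; medium DMEM/10% dialyzed FBS/0.1 mM NEAA/1 mM pyruvate/25 mM HEPES; 3 h compound exposure; beta-lactamase FRET readout after 2 h substrate loading at RT.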
Experiment [17] in a line: cAMP Responsive Elements (CRE) small molecule antagonists, cell-based qHTS assay (AID 1963591; active = well fitted inhibition curve with a large enough effect in the signal ratio in the repeat runs, not every such curve was filed as active; the % refers to the signal ratio). An outline of the steps:
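Inhibition of NKH477-driven (0.25 uM final) CRE-beta-lactamase signal in HEK293T cells, 3 h compound exposure at 37 °C, detected by FRET substrate fluorescence.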

The target of experiment [18] is Beta-2 adrenergic receptor (Homo sapiens) (UniProt P07550). In words: Adrenergic beta2 receptor (ADRB2) small molecule antagonists, cell-based qHTS assay (AID 1963592). Also: series mostly up to about 92 µM; nearly all actives have a fitted effect of over 50% in size. An outline of the steps:
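Cells (CHO, stable ADRB2 overexpression) incubated 18-20hr at 37C; compounds added from DMSO; agonist mix (1nM isoproterenol, 100uM IBMX, 25uM Ro-20-1724) added; 0.5hr RT; d2-cAMP and anti-cAMP-cryptate added; 1hr RT; 665/615 nm read.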

Experiment [19] has as its target D(2) dopamine receptor (Homo sapiens) (UniProt P14416). The experiment in a line: Dopamine D2 receptor (DRD2) small molecule agonists, cell-based qHTS assay (AID 1963594). Also: nearly all actives have a fitted effect of over 35% in size. Summed up:
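HEK293 cells stably expressing human DRD2, pre-treated with PDE inhibitor Ro20-1724 (0.1 mM final) and compound 10 min at room temperature, then stimulated with NKH477 (200nM […]) for 30 min. cAMP read by HTRF (665/620 nm).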

For experiment [20] the target is unchanged. In words: Dopamine D2 receptor (DRD2) small molecule antagonists, cell-based qHTS assay (AID 1963595; active = well fitted inhibition curve with a large enough effect in the signal ratio in the repeat runs, with a control signal flat; the % refers to the signal ratio). Summed up:
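Cells were plated and grown for 24 h at 37 °C. Ro20-1724 (0.1 mM final) went in first, then compound for 10 min. NKH477 (200 nM) with quinpirole (12 nM) followed for 30 min at RT, then HTRF detection reagents for 1 h.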

Sequence of D(2) dopamine receptor (Homo sapiens) (P14416 whole entry, looked up): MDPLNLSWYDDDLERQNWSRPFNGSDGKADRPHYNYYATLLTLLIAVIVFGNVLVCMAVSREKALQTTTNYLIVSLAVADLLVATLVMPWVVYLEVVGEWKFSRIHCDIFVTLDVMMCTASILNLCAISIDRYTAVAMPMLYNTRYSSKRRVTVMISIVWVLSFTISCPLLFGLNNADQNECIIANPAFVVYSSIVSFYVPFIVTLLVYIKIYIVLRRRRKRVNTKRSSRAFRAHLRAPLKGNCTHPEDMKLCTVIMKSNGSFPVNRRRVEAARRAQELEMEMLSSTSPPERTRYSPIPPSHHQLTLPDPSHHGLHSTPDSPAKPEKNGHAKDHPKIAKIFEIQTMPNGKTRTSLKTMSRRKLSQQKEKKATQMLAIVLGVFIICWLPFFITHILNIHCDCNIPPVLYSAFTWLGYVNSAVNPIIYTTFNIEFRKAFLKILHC
Sequence of Muscarinic acetylcholine receptor M1 (Homo sapiens) (P11229 whole entry, looked up): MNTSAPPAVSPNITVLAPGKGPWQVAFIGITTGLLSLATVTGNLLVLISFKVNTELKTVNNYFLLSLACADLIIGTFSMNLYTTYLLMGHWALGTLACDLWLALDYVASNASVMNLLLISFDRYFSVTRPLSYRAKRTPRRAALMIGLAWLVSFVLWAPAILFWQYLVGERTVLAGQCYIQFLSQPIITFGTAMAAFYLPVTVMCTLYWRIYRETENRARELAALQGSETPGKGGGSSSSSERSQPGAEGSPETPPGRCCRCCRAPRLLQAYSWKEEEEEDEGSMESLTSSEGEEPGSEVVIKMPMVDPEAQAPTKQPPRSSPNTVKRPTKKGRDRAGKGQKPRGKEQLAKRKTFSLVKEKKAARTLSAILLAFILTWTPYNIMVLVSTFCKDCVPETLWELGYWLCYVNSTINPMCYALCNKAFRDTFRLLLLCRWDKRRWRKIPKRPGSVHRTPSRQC
Sequence of Beta-2 adrenergic receptor (Homo sapiens) (P07550 whole entry, looked up): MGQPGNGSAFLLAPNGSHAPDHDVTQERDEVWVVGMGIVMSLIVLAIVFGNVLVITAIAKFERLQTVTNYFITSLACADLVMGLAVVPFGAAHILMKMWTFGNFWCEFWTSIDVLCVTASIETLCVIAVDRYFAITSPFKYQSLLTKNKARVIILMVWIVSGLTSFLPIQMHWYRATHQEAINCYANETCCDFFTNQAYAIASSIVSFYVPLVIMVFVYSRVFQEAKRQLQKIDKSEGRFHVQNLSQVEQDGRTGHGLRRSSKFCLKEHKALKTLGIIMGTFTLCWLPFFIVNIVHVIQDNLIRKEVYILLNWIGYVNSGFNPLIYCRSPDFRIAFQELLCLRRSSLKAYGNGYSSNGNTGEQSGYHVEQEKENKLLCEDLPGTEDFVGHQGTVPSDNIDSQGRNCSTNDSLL
Sequence of Gonadotropin-releasing hormone receptor (Homo sapiens) (P30968 whole entry, looked up): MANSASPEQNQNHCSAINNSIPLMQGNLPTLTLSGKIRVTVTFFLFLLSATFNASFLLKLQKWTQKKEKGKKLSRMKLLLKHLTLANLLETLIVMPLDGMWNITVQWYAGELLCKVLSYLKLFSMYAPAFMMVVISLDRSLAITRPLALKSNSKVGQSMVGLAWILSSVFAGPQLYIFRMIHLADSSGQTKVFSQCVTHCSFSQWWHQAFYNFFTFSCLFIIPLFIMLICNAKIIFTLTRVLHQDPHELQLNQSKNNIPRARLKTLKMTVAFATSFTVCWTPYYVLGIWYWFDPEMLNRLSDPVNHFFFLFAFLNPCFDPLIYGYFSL
Sequence of KiSS-1 receptor (Homo sapiens) (Q969F8 whole entry, looked up): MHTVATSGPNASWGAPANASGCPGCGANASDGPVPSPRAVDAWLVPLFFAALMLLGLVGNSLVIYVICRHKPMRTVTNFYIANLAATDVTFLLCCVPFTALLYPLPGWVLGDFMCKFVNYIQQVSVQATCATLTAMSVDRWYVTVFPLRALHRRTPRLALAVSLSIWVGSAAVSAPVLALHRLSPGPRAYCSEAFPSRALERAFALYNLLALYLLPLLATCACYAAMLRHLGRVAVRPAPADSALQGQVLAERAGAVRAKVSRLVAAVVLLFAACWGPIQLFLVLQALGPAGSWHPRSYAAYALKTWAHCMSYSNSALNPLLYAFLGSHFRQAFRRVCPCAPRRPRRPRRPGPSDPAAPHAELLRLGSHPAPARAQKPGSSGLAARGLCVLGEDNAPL

For the molecule `Cl/C=C/CCl`, the Potency result in [1], in experiment [2], in [3], in experiment [4], in experiment [5] and in experiment [6] was “inactive” in each case. Further, the Potency entry in experiment [7], in experiment [8], in [9], in experiment [10], in [11] and in [12] was “inactive” each time. Besides, the Potency result in experiment [13], in [14], in experiment [15], in experiment [16], in experiment [17] and in experiment [18] was “inactive” each time. Also, the Potency entry in experiment [19] and in [20] was “inactive” each time.

As to `OCC(O)CCl` (configuration not stated), the Potency result in [1], in experiment [2], in experiment [3], in [4], in [5] and in experiment [6] was “inactive” each time. The Potency entry in experiment [7], in experiment [8], in experiment [9], in experiment [10], in [11] and in experiment [12] was “inactive” throughout. Besides, the Potency entry in experiment [13], in experiment [14], in experiment [15], in [16], in experiment [17] and in experiment [18] was “inactive” throughout. Also, the Potency entry in experiment [19] and in experiment [20] was “inactive” each time.

`C#CCOC(C(=O)OCCN(C)C)(c1ccccc1)c1ccccc1`: the Potency result in experiment [1], in experiment [2], in [3], in experiment [4], in experiment [5] and in experiment [6] was “inactive” in each case. In addition, the Potency entry in [7], in [8], in experiment [9], in experiment [10], in experiment [11] and in [12] was “inactive” each time. Besides, the Potency entry in experiment [13], in [14], in experiment [15], in experiment [16], in experiment [17] and in [18] was “inactive” throughout. In addition, the Potency result in experiment [19] and in experiment [20] was “inactive” each time.

As for `O=C(CCl)c1ccccc1`, the Potency result in experiment [1], in [3], in experiment [4], in [5], in experiment [6] and in experiment [7] was “inactive” each time. Besides, the Potency entry in [8], in experiment [9], in experiment [10], in experiment [11], in [12] and in [13] was “inactive” in each case. Moreover, the Potency result in experiment [14], in [15], in experiment [16], in experiment [17], in experiment [18] and in experiment [20] was “inactive” each time. The Potency in experiment [2] is 62 µM (active) and 54.5 µM (active).

Regarding `N#Cc1cccc(C#N)c1`, the Potency entry in [1], in experiment [2], in [3], in experiment [4], in [5] and in experiment [6] was “inactive” each time. Further, the Potency result in experiment [7], in experiment [8], in experiment [9], in experiment [10], in [11] and in [12] was “inactive” each time. The Potency entry in experiment [13], in experiment [14], in experiment [15], in [16], in [17] and in experiment [18] was “inactive” in each case. Also, the Potency entry in experiment [19] and in experiment [20] was “inactive” each time.

`Nc1ccc2ccccc2c1`: the Potency result in experiment [1], in [3], in experiment [4], in experiment [5], in [6] and in experiment [7] was “inactive” throughout. The Potency result in [8], in experiment [9], in experiment [10], in experiment [11], in experiment [12] and in experiment [13] was “inactive” in each case. Moreover, the Potency entry in experiment [14], in [15], in experiment [16], in experiment [17], in experiment [18] and in experiment [19] was “inactive” in each case. The Potency result in experiment [20] is “inactive”. Moreover, the Potency in experiment [2] was 37.2 µM (active) and 27.3 µM (active).

For the molecule `CCN(N=O)C(N)=O`, the Potency result in experiment [1], in experiment [2], in experiment [3], in experiment [4], in [5] and in experiment [6] was “inactive” in each case. Besides, the Potency entry in experiment [7], in [8], in experiment [9], in experiment [10], in [11] and in [12] was “inactive” in each case. In addition, the Potency result in experiment [13], in experiment [14], in experiment [15], in experiment [16], in experiment [17] and in [18] was “inactive” each time. Besides, the Potency entry in experiment [20] was “inactive”.

Consider `O=S(=O)(c1ccccc1)c1ccccc1`, for which the Potency entry in experiment [1], in experiment [2], in [3], in [4], in experiment [5] and in experiment [6] was “inactive” throughout. In addition, the Potency result in experiment [7], in experiment [8], in [9], in experiment [10], in experiment [11] and in experiment [12] was “inactive” throughout. Also, the Potency entry in experiment [13], in experiment [14], in experiment [15], in experiment [16], in experiment [17] and in experiment [18] was “inactive” throughout. In addition, the Potency result in experiment [20] is “inactive”.

Regarding `C=CC(=O)OCC(C)C`, the Potency result in experiment [1], in [2], in [3], in [4], in experiment [5] and in experiment [6] was “inactive” throughout. Further, the Potency result in [7], in experiment [8], in experiment [9], in experiment [10], in experiment [11] and in [12] was “inactive” throughout. For the same molecule, the Potency entry in experiment [13], in [14], in [15], in [16], in [17] and in [18] was “inactive” throughout. For the same molecule, the Potency entry in experiment [19] and in experiment [20] was “inactive” each time.
